According to ChEMBL document CHEMBL1857833, “Screening and optimization of specific chemical series against human African Trypanosomiasis (HAT)”:
Values joined by “and” are separate entries in the source; they are usually repeats but may differ in a detail not shown here. Equal values may be shown once. Hit rate of the full screen: of about 4,400 compounds, about 390 (8.9%) showed an effect of 50% or more. The sample holds strong results, similar compounds and a random draw of the others, so the mix is not that of the screen.

test system: Trypanosoma brucei; assay: DNDI: Inhibition of Human African Trypanosomiasis, SBRI 427, in vitro at 2 ug.mL-1; type: functional

| Structure (SMILES) | % inhibition |
| --- | --- |
| O/N=C(\NC1CCc2ccccc21)c1ccc(Oc2ccc(-n3ccnc3)cc2)nc1 (stereo unspecified) | -1% |
| COc1ccc(-c2nc(CNC3CCN(Cc4ccccc4)CC3)co2)cc1 | 97% |
| COc1cccc(CN/C(=N\O)c2cccnc2Oc2ccc(Cl)cc2)c1 | 98% |
| O/N=C(\NCC1CCCCC1)c1cccnc1Oc1ccc(-n2cncn2)cc1 | 90% |
| CCOc1ccc(-c2nc(CN(C)CCc3ccccc3)co2)cc1 | 10% |
| CCC(NCc1coc(-c2cccc3ccccc23)n1)c1ccccc1 (stereo unspecified) | 64% |
| Cc1ccccc1-c1nc(CNC[C@@H]2CCCO2)co1 | -1% |
| N#CCCN(Cc1coc(-c2ccc(Cl)cc2Cl)n1)CC1CCCO1 (stereo unspecified) | 9% |
| Cc1cccc(Oc2nc(C)ccc2/C(=N/O)NCC(C)(C)C)c1 | 100% |
| O/N=C(\Nc1ccccc1)c1ccc(Oc2ccc3ccccc3c2)nc1 | -7% |
| CCC(C)(C)N/C(=N\O)c1ccc(Oc2ccc3oc4ccccc4c3c2)nc1 | 97% |
| COc1cccc(-c2nc(CN3CCN(c4ccccc4)CC3)co2)c1 | 15% |
| COC(=O)c1cn(Cc2coc(-c3ccc(Br)cc3)n2)cn1 | 16% |
| CCC(CC)N/C(=N\O)c1ccc(Oc2cc(C)cc(C)c2)nc1 | 94% |
| COc1cccc(OC)c1CNCc1coc(-c2ccc(C)cc2)n1 | 22% |
| CCc1ccc(Oc2ncccc2/C(N)=N/O)cc1 | 1% |
| COCC(C)N/C(=N\O)c1cccnc1Oc1ccccc1OC(C)C (stereo unspecified) | -8% |
| CC(C)(C)CNCc1coc(-c2ccc(Cl)cc2Cl)n1 | 14% |
| CC1CCC(N/C(=N\O)c2cccnc2Oc2ccc(F)cc2Cl)CC1 (stereo unspecified) | 95% |
| CC(NCc1coc(-c2ccccc2Br)n1)c1cccc2ccccc12 (stereo unspecified) | 9% and -3% |
| CCc1ccc(Oc2ccc(/C(=N/O)NCc3ccc(OC)cc3)cn2)cc1 | 22% |
| CCCN(Cc1coc(-c2cc(OC)c(OC)c(OC)c2)n1)c1ccccc1 | 1% |
| FC(F)(F)c1ccc(-c2nc(CNc3ccc(Oc4ccccc4)cc3)co2)cc1 | 4% |
| Cc1ccc(/C(=N/O)NC2CCCC2)c(Oc2cccc(C(C)C)c2)n1 | 3% |

| Structure (SMILES) | % inhibition |
| --- | --- |
| C[C@@H]1C(NCc2coc(-c3ccccc3Br)n2)C[C@H]2C[C@@H]1C2(C)C (stereo partly specified) | 100% |
| CCOc1ccc(-c2nc(CN3CCc4cc(OC)c(OC)cc4C3C(C)C)co2)cc1 (stereo unspecified) | 15% |
| CCOc1ccccc1Oc1ncccc1/C(=N/O)NCCOC | 13% |
| CCOc1ccccc1CN/C(=N\O)c1ccc(Oc2ccc(C)cc2OC)nc1 | 25% |
| CCOc1ccc(-c2nc(CNc3ccnn3CC)co2)cc1 | -10% |
| O/N=C(\NCC1CC1)c1cccnc1OCc1ccccc1 | 99% |
| CCOc1ccccc1-c1nc(CN(CC)C2CCN(Cc3ccccc3)C2)co1 (stereo unspecified) | -5% |
| Cc1cc(C)cc(CN/C(=N\O)c2ccc(Oc3cc(C)cc(C(C)C)c3)nc2)c1 | 19% |
| COCC(C)N/C(=N\O)c1cccnc1OCC(C)C (stereo unspecified) | 5% |
| CCOc1ccc(Oc2nc(C)ccc2/C(=N/O)N2CC(C)CC(C)C2)cc1 (stereo unspecified) | 8% |
| Cc1ccc(/C(=N/O)N2CCCCC2)c(Oc2cc(Cl)ccc2Cl)n1 | 33% |
| CCN(CC)CCN(CC)Cc1coc(-c2ccc(OC)cc2)n1 | 14% |
| CC1CC(N/C(=N\O)c2cccnc2Oc2ccc(C(C)C)cc2)CC(C)(C)C1 (stereo unspecified) | 98% |
| O/N=C(/c1cccnc1OCc1ccccc1)N1CCSCC1 | 13% |
| Cc1ccc(/C(=N/O)N2CCC3CCCCC3C2)c(Oc2cccc(F)c2)n1 (stereo unspecified) | 16% |
| COc1cccc(CNCc2coc(-c3ccc(Cl)cc3Cl)n2)c1OC | 6% |
| N#CCCN(Cc1coc(-c2ccc(Cl)cc2Cl)n1)C1CCCCC1 | 3% |
| CCOc1ccccc1-c1nc(CN2CCN(CC)CC2)co1 | 16% |
| C=CCN1CCN(/C(=N\O)c2ccc(C)nc2Oc2ccc(C)cc2C)CC1 | 14% |
| Cc1cccc(N2CCN(Cc3coc(-c4ccc(O)cc4)n3)CC2)c1C | 3% |
| c1coc(-c2nc(CN3CCCc4ccccc43)co2)c1 | 18% |
| COc1ccccc1CN/C(=N\O)c1ccc(Oc2cc(C)cc(C)c2)nc1 | -8% |
| CCCCN(CC)Cc1coc(-c2ccccc2Cl)n1 | 19% |
| CSc1ccc(Oc2nc(C)ccc2/C(=N/O)NCc2ccco2)cc1 | -3% |

| Structure (SMILES) | % inhibition |
| --- | --- |
| COc1ccc(-c2nc(CNC(c3ccccc3)c3ccccc3)co2)cc1 | -28% |
| Cc1ccc(/C(=N/O)NC2CC2)c(Oc2ccc(Cl)cc2)n1 | 9% |
| CCCN(CC1CC1)/C(=N\O)c1ccc(C)nc1Oc1ccc(OC)cc1 | 30% |
| COc1ccccc1Oc1ncccc1/C(=N/O)N1C(C)CCCC1C (stereo unspecified) | 9% |
| c1ccc2c(CNCc3coc(-c4cccc5ccccc45)n3)cccc2c1 | 14% |
| COc1ccc(CN/C(=N\O)c2ccc(Oc3cc(C)cc(C(C)C)c3)nc2)cc1 | 28% |
| COCC(C)N/C(=N\O)c1ccc(C)nc1OCc1ccccc1C (stereo unspecified) | 8% |
| COc1ccc(-c2nc(CN3CCC(C)CC3)co2)cc1 | 12% |
| Cc1cc(Oc2ccc(/C(=N/O)NC3CC3)cn2)cc(C(C)C)c1 | 62% |
| CSc1ccc(Oc2ncccc2/C(N)=N/O)cc1C | 17% |
| COc1cccc(-c2nc(Cn3ccnc3C)co2)c1 | 31% |
| O/N=C(\NC1CCCC1)c1ccnc(Oc2cc(Cl)ccc2Cl)c1 | 94% |
| Cc1ccc(/C(=N/O)N2CCCc3ccccc32)c(Oc2cccc(F)c2)n1 | 93% |
| O/N=C(\Nc1ccccc1)c1cccnc1Oc1ccc2ccccc2c1 | 14% |
| Cc1cccc(Oc2ccc(/C(=N/O)n3ccnc3)cn2)c1 | 15% |
| O/N=C(/c1cccnc1Oc1ccc(F)cc1Cl)N1CCCCCC1 | 11% |
| Cc1ccc(/C(=N/O)NCc2ccc(C)o2)c(Oc2ccc3oc4ccccc4c3c2)n1 | 9% |
| Fc1ccc(N2CCN(Cc3coc(-c4ccccc4Br)n3)CC2)cc1 | -6% |
| COc1cc(CN(C)Cc2coc(-c3ccc(Cl)cc3Cl)n2)cc(OC)c1OC | 0% |
| COc1cccc(-c2nc(CN3CCCCCCC3)co2)c1 | 31% |
| COc1ccc(CN/C(=N\O)c2ccc(C)nc2Oc2cc(Cl)ccc2Cl)cc1 | 14% |
| COc1ccc(-c2nc(CNc3cc(C(C)(C)C)nn3C)co2)cc1 | 7% |
| CCOc1ccccc1-c1nc(CN(CC)CCN(CC)CC)co1 | -5% |
